BAZ2B inh – qHTS Assay for Inhibitors of BAZ2B | AlphaScreen BAZ2B-H3K14Ac peptide displacement | actives 4.4% (n = 360,000) | Bromodomain adjacent to zinc finger domain protein 2B (Homo sapiens), Q9UIF8 | Potency, µM (top dose mostly 114 µM), for inactives: at the highest dose activity change, negative = inhibition, most hits filed as inhibitors; note: % is set by controls: 0 for no effect and ±100 for the full control effect; nearly all actives have a fitted effect of over 60% in size
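In this displacement format the biotinylated H3(5-23) peptide acetylated at Lys14 serves as ligand at 50 nM, with BAZ2B at 50 nM in PBS pH 7.4 containing 0.01% Tween-20. Donor and acceptor beads are 10 ug/mL final.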
G9a inh – qHTS Assay for Inhibitors of Histone Lysine Methyltransferase G9a | G9a H3K9 monomethylation, AlphaScreen, 2 h | Potency, µM (series often up to 102 µM), without a hit: at the top dose activity, negative = inhibition, hits mostly inhibitors | Histone-lysine N-methyltransferase EHMT2 (Homo sapiens), Q96KQ7 | actives 8.8% (n = 350,000); note: % is set by controls: 0 for no effect and ±100 for the full control effect; nearly all actives have a fitted effect of over 75% in size
Target sequence (Q96KQ7 913-1193 limits assumed): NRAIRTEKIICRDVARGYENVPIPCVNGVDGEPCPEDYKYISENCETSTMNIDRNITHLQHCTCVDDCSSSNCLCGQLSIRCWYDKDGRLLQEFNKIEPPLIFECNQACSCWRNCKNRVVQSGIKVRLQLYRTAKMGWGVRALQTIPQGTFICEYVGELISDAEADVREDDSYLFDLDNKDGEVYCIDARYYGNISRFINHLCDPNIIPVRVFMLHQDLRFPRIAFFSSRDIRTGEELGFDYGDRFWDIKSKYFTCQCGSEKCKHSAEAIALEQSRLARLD
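Chemiluminescent proximity detection of H3K9 monomethylation, read after 10 min bead incubation in the dark. Reaction: 20 nM G9a, 500 nM biotin-H3K9 peptide, 20 uM SAM cofactor, 2 h, room temperature, following 15 min enzyme-compound preincubation.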
HP1b binding inh – HTS for Inhibitors of HP1-beta Chromodomain Interactions with Methylated Histone Tails | Potency, µM (titrated, usually from 114 µM), for the others: at the highest dose activity change, negative = inhibition, most hits filed as inhibitors | Chromobox protein homolog 1 (Homo sapiens), P83916 | AlphaScreen HP1-beta / biotin-H3K9me3 peptide binding | actives 0.56% (n = 390,000); note: nearly all actives have a fitted effect of over 70% in size
Target sequence (P83916 whole entry, looked up): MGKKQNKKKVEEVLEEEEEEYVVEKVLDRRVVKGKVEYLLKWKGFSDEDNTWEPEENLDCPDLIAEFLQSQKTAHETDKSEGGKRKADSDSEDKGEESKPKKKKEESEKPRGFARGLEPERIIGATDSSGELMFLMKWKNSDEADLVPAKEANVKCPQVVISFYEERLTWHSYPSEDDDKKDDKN
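HP1-beta protein (50 nM final) preincubated 30 min at room temperature with biotinylated H3(1-18)K9me3 peptide (50 nM) in PBS pH 7.4, 0.01% Tween-20, then compound added for 30 min. AlphaScreen streptavidin donor/nickel chelate acceptor beads (10 ug/mL final), 30 min dark, luminescence read.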
L3MBTL1 block – qHTS Assay for the Inhibitors of L3MBTL1. Potency, µM (series often up to 57.1 µM), for the others: at the highest dose activity, negative = inhibition, actives largely listed as inhibitors. actives 0.66% (n = 230,000). AlphaScreen L3MBTL1–H3K9me1 peptide binding. AID 485360, 2010; note: % is set by controls: 0 for no effect and ±100 for the full control effect; nearly all actives have a fitted effect of over 60% in size
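L3MBTL1 50 nM + b-AHA-H3(1-15)K9me1 75 nM, 30 min RT; compound added, 30 min RT; streptavidin donor/Ni-chelate acceptor beads 10 ug/mL each final, 30 min RT dark; AlphaScreen read.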
Sfp inh – qHTS Assay for Inhibitors of Bacillus subtilis Sfp phosphopantetheinyl transferase (PPTase); actives 3.5% (n = 310,000); AID 1490, 2009; Biochemical Sfp PPTase activity, qHTS; Potency, µM, for the others: largest response in the series, negative = inhibition, hits mostly inhibitors;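 note: the enzyme is Sfp with the accession as filed and its product quenches rhodamine fluorescence; 0% = enzyme reaction without inhibitor and -100% = no enzyme wells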
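Step 1, compound plus 15 nM Sfp-PPTase, 15 min, room temperature. Step 2, add rhodamine-CoA (5 uM) and BHQ-2-YbbR (12.5 uM). Step 3, read 525/598 nm fluorescence at 0 and 30 min.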
JMJD2A Tudor inh – qHTS Assay for Inhibitors of JMJD2A-Tudor Domain. Potency, µM (highest dose often 114 µM), inactives show at the highest dose activity change, negative = inhibition, actives largely listed as inhibitors. Lysine-specific demethylase 4A (Homo sapiens), O75164. AlphaScreen JMJD2A-Tudor / H3K4me3 peptide binding. actives 4.4% (n = 390,000); note: % is set by controls: 0 for no effect and ±100 for the full control effect; nearly all actives have a fitted effect of over 50% in size
Active calls of the source: *; ? = inconclusive; nt = not tested or not shown; [ ] = another dose, or the depositor's remark. Most compounds without a hit are left out; they make up all but 12% or so of the library. Calls come from the whole dose curve; as a rule, active = well fitted curve in the direction sought with a large enough effect; inconclusive = small, poorly fitted or top-dose-only effect, or another doubt; inactive = no such curve, though single readings can be large; an effect the other way counts as inactive or inconclusive. Potency is the fitted concentration of half-maximal effect.

SMILES	BAZ2B inh	G9a inh	HP1b binding inh	L3MBTL1 block	Sfp inh	JMJD2A Tudor inh
CCOc1cc(/C=C2/NC(=O)NC2=O)cc(Br)c1OCc1ccc(C(=O)O)cc1	71µM*	45µM*	?	nt	8%	?
CCOC(=O)c1c(C)[nH]c(C(=O)COC(=O)c2ccc([N+](=O)[O-])o2)c1C	nt	nt	22%	-7%	nt	-12%
COC(=O)c1sc(NC(=O)c2ccc([N+](=O)[O-])o2)c(C#N)c1C	?	13µM*	?	nt	25µM*	?
Cn1c(=O)c2[nH]c(CN(Cc3ccccc3)Cc3ccccc3)nc2n(C)c1=O	2%	-1%[59 µM]	21%	0%	-6%	-8%
FC(F)(F)c1ccc(-c2n[nH]c(=S)o2)nc1	-13%	40µM*	66%	11%	-1%	0%
O=C(Nc1ccncc1)c1ccc(Cl)c(S(=O)(=O)N2CCc3ccccc32)c1	50µM*	?	-17%	-11%	nt	?
O=C(ONC(=O)C1C2C=CC(C2)C1C(=O)NOC(=O)c1ccccc1)c1ccccc1 (stereo unspecified)	nt	nt	52%	nt	nt	0.79µM*
O=C(NCCCO)c1ccc2nc(-c3ccco3)c(-c3ccco3)nc2c1	50µM*	7.1µM*	?	28µM*	10µM*	50µM*
CCCc1cc(C(=O)OCC(=O)N2CCN(c3ccc(OC)cc3)CC2)sc1C	?	17%[2.33 µM]	?	-28%	nt	?
COc1cc(-c2nnc(SCc3cc(=O)oc4cc(O)c(O)cc34)o2)cc(OC)c1OC	7.9µM*	4.5µM*	-45%	nt	-11%	?
O=C(Cc1c[nH]c2ccccc12)Nc1cccc(S(=O)(=O)N2CCCCC2)c1	?	45µM*	nt	-11%	13%	nt
O=C(CSc1ccsc1[N+](=O)[O-])N1CCN(c2ccc(Cl)cc2)CC1	?	50µM*	-16%	?	-4%	?
C[C@H](CO)N1C[C@H](C)[C@@H](CN(C)C(=O)NC2CCCCC2)Oc2c(NC(=O)C3CCCCC3)cccc2C1=O	nt	nt	43%	2%	nt	2%
O=c1cc(Cc2ccccc2)[nH]c(=S)[nH]1	-2%	?	49%	7%	-30%	?
CCCc1cc(-c2[nH]ncc2-c2ccc3c(c2)OCCCO3)c(O)cc1O	?	-19%[12.7 µM]	-20%	-24%	13%	40µM*
COC(Cc1n[nH]c(=S)n1-c1ccccc1)OC	-5%	-15%[59 µM]	26%	8%	1%	18µM*
CCc1c(C)sc(NC(=O)c2noc(C)c2[N+](=O)[O-])c1C#N	-38%	40µM*	-8%	nt	50µM*	-19%
Cn1c(SCC(=O)OCC(=O)c2ccccc2)nnc1-c1cccs1	-17%	-24%[59 µM]	33%	-4%	?	-3%
COCCCN1C(=O)C(=O)/C(=C(/O)c2ccc(OCC(C)C)cc2C)C1c1cccnc1 (stereo unspecified)	-1%	?	15%	6%	10%	79µM*
COC(C(=O)N1CCC(CCC(=O)Nc2ccccc2)CC1)c1ccccc1 (stereo unspecified)	-10%	2%	48%	nt	18%	5%
CCN(CC)c1ccc(CN(C(=O)c2cccs2)C2CCS(=O)(=O)C2)cc1 (stereo unspecified)	?	40µM*	5%	nt	-1%	?
CC(=O)C1=C(C)OC(N)=C(C#N)C1c1cc2cc(C)c(C)cc2nc1Cl (stereo unspecified)	-12%	?	21%	5%	?	-17%
CC(=O)c1c(C)nc(-c2ccc(Cl)cc2)nc1N	79µM*	-46%	24%	-10%	-16%	-17%
Cc1cc(OCC(=O)NCc2ccccn2)c2c(C)cc(=O)oc2c1	-15%[57.1 µM]	39%	70%	nt	16%	-22%
CCOC(=O)C1CCN(C(=O)COC(=O)c2cccc(NS(=O)(=O)c3ccccc3)c2)CC1	nt	nt	35%	nt	nt	-15%
SMILES	BAZ2B inh	G9a inh	HP1b binding inh	L3MBTL1 block	Sfp inh	JMJD2A Tudor inh
Cn1c(=S)c2[nH]c(SCCN)nc2n(C)c1=O	nt	nt	-14%	nt	nt	1.1µM*
Cc1ccc(-c2nnc(Nc3ccc(Br)cc3)c3ccccc23)cc1S(=O)(=O)N1CCCCC1	4%	-3%[59 µM]	33%	nt	nt	-5%
O=c1ccn(CCCBr)c(=O)[nH]1	-4%	40µM*	39%	4%	20%	4%
CCN(CC)S(=O)(=O)c1cccc(-c2n[nH]c(=S)n2/N=C/c2ccc(Br)cc2)c1	1%	?	1%	1%	-24%	?
CCC(=O)c1cn(CC(=O)Nc2cccc(C)c2)c2ccccc12	9%	-3%[0.501 µM]	12%	4%[2.29 µM]	8%	-10%
COc1ccccc1Nc1nc(N)nc(CN2CCC(C)CC2)n1	-26%	-7%[59 µM]	14%	nt	11%	?
CCOC(=O)[C@H]1[C@H]2COc3ccc(Br)cc3[C@@H]2N2C(=O)CN(Cc3ccc(Cl)cc3)C(=O)[C@@]12C	nt	nt	26%	-3%	nt	-21%
O=C(CSc1ccccc1)NC1CCCCCC1	-2%	87%	33%	nt	12%	-1%
CC(=O)C1=C(O)C(=O)N(CO)C1c1ccccc1F (stereo unspecified)	?	56µM*	21%	4%	4%	?

Source: PubChem (National Center for Advancing Translational Sciences (NCATS))
